Assay outcomes from PubChem BioAssay.
Compounds with a hit are over-represented: about 1.6% of the library has one in this group of screens.
VLA-4 inh – inhibition in a human VLA-4 binding assay. inhibition, % (about 7 µM as worked out from the volumes in the protocol). VLA-4 expressing cells, ligand binding flow cytometry. 0.2% of 330,000 active; in the data active means inhibition above about 50%
GASC-1 inh – blocks human GASC-1 demethylase activity. Q9H3R0. GST-JMJD2C(1-420) H3K9me3 demethylation, DELFIA europium. inhibition, % at 2.35 µM. 0.069% of 330,000 active. AID 2099;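 active means more than half of a compound's replicate wells show inhibition beyond 50%, single wells judged on their own value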;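 further: signal counts dimethyl H3K9 product captured on neutravidin plate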
Pemphigus Ab inh – inhibitors of pemphigus antibody binding to human desmoglein-3. P32926. DSG3-coupled beads, scFv-anti-DSG3-GFP binding, flow cytometry; stronger effect = lower value. binding (percent of control), % at 10 µM. 0.48% of 310,000 active. AID 588358;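 active means binding more than 3 SD below its plate's average and above zero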;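 further: hits lower antibody fragment binding to DSG3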
PREPL inh – inhibitors of human prolyl oligopeptidase-like enzyme PREPL. Q4J6C6. recombinant PREPL, fluorescence polarization activity-based probe. inhibition, % at 5.96 µM. 0.68% of 320,000 active. AID 2751; in the data active means inhibition above about 43%
GRK2 aptamer HTS – human GRK2 inhibition via aptamer displacement. P25098. bead flow cytometry, FAM-aptamer displacement from GRK2. inhibition of aptamer binding, % at 10 µM. 0.59% of 330,000 active;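 active means inhibition of aptamer binding above 40%, roughly 3 SD of noise, on plates passing a quality check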;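 further: median bead fluorescence of bound FAM aptamer so fluorescent compounds give negative values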
Target sequence (P25098 whole entry, looked up): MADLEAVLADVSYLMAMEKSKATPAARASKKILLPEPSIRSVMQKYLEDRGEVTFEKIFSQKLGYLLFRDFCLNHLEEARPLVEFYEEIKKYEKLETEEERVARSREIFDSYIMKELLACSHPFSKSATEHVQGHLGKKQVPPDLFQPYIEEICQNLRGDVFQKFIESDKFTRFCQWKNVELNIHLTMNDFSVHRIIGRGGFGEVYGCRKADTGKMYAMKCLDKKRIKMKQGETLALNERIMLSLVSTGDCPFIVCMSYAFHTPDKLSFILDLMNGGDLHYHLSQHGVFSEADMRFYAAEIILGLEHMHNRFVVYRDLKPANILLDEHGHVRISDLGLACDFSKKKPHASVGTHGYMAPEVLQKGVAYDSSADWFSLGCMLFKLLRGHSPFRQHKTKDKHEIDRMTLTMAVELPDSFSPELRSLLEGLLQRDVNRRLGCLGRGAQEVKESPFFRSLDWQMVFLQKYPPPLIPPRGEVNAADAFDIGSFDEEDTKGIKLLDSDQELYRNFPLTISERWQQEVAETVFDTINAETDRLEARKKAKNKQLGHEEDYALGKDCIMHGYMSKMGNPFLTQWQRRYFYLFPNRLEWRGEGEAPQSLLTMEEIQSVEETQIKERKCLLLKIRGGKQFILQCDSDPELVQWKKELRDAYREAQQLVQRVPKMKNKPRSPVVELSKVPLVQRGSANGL
Hits are given with their value.

How did NCCCC[C@@H]1NC(=O)[C@H](CCC(=O)O)NC(=O)c2cc([N+](=O)[O-])cc(I)c2SC[C@@H](C(=O)NCC(N)=O)NC1=O do in these assays?
VLA-4 inh: inactive; GASC-1 inh: inactive; Pemphigus Ab inh: inactive; PREPL inh: inactive; GRK2 aptamer HTS: inactive

How did COc1ccccc1NC(=O)Cn1nnc(-c2ccccc2NC(=O)c2cc3ccccc3oc2=O)n1 do in these assays?
VLA-4 inh: inactive; GASC-1 inh: inactive; Pemphigus Ab inh: 9.0; PREPL inh: inactive; GRK2 aptamer HTS: inactive

What do the screens show for `CCOC(=O)c1sc2nc(CC(=O)OC)nc(N3CCN(c4ccc(OC)cc4)CC3)c2c1C`?
VLA-4 inh: inactive; GASC-1 inh: inactive; Pemphigus Ab inh: inactive; PREPL inh: 48; GRK2 aptamer HTS: inactive

Results for CCN1C(=O)[C@@H]2[C@@H](c3ccc(-c4ccc(C(C)=O)cc4)c(OC)c3)N3CCCC[C@@]3(C(=O)OC)[C@@H]2C1=O ?
VLA-4 inh: inactive; GASC-1 inh: inactive; Pemphigus Ab inh: inactive; PREPL inh: inactive; GRK2 aptamer HTS: inactive

Results for O=C(NNC(=S)Nc1ccccc1)c1cc(Br)ccc1Cl ?
VLA-4 inh: inactive; GASC-1 inh: inactive; Pemphigus Ab inh: inactive; PREPL inh: inactive; GRK2 aptamer HTS: 46

What do the screens show for `COc1ccc(C(=O)C2CCCN(Cc3cnc(N4CCOCC4)s3)C2)c(OC)c1` (stereo not drawn)?
VLA-4 inh: inactive; GASC-1 inh: inactive; Pemphigus Ab inh: inactive; PREPL inh: inactive; GRK2 aptamer HTS: inactive

What do the screens show for `CCOc1cc(C(=O)OCC(=O)N(C)c2ccccc2)cc(OCC)c1OCC`?
VLA-4 inh: inactive; GASC-1 inh: inactive; Pemphigus Ab inh: inactive; PREPL inh: inactive; GRK2 aptamer HTS: inactive

Results for O=C(O)CCCN=CC1=C(O)CNC1=O ?
VLA-4 inh: inactive; GASC-1 inh: inactive; Pemphigus Ab inh: inactive; PREPL inh: inactive; GRK2 aptamer HTS: inactive

Results for NC(=O)CCN1CCN(Cc2nc(C(c3ccccc3)c3ccccc3)no2)CC1 ?
VLA-4 inh: inactive; GASC-1 inh: inactive; Pemphigus Ab inh: inactive; PREPL inh: inactive; GRK2 aptamer HTS: inactive

How did Cc1nc2sc3c(c2c(=O)n1N)CCC3 do in these assays?
VLA-4 inh: inactive; GASC-1 inh: inactive; Pemphigus Ab inh: inactive; PREPL inh: inactive; GRK2 aptamer HTS: inactive

How did CCOC(=O)C1=C(C)NC(=O)NC1c1c(C)nn(-c2ccccc2)c1Cl (stereo not drawn) do in these assays?
VLA-4 inh: inactive; GASC-1 inh: 60; Pemphigus Ab inh: inactive; PREPL inh: inactive; GRK2 aptamer HTS: inactive

What do the screens show for `CN(c1ccccc1C(=O)NC1CCCCC1)S(=O)(=O)c1ccccc1`?
VLA-4 inh: inactive; GASC-1 inh: inactive; PREPL inh: inactive; GRK2 aptamer HTS: inactive

Results for O=c1c2ccccc2sn1-c1ccc(F)cc1 ?
VLA-4 inh: inactive; GASC-1 inh: inactive; Pemphigus Ab inh: 42; PREPL inh: inactive; GRK2 aptamer HTS: inactive

How did CO[C@@]1(NC(=O)Cc2cccs2)C(=O)N2C(C(=O)O)=C(COC(N)=O)CS[C@@H]21 do in these assays?
VLA-4 inh: 52; GASC-1 inh: inactive; PREPL inh: inactive; GRK2 aptamer HTS: inactive

Results for O=C(c1ccccc1)c1ccc2cc(O)ccc2c1 ?
VLA-4 inh: inactive; GASC-1 inh: inactive; Pemphigus Ab inh: inactive; PREPL inh: inactive; GRK2 aptamer HTS: 67

How did Cc1noc(C)c1S(=O)(=O)N1CCC(C(=O)N2CCC(C)CC2)CC1 do in these assays?
VLA-4 inh: inactive; GASC-1 inh: inactive; Pemphigus Ab inh: inactive; PREPL inh: inactive; GRK2 aptamer HTS: inactive

How did O=C(O)c1ccc(Cl)c2c1C1C=CCC1C(c1ccccn1)N2 (stereo not drawn) do in these assays?
VLA-4 inh: inactive; GASC-1 inh: inactive; PREPL inh: inactive; GRK2 aptamer HTS: 47

What do the screens show for `Cc1cc(C)c(C#N)c(SCc2ccccc2)n1`?
VLA-4 inh: inactive; GASC-1 inh: inactive; Pemphigus Ab inh: inactive; PREPL inh: inactive; GRK2 aptamer HTS: inactive

Results for COc1cccc(/C=N/N(C)C2=NS(=O)(=O)c3ccccc32)c1O ?
VLA-4 inh: inactive; GASC-1 inh: inactive; Pemphigus Ab inh: 80; PREPL inh: inactive; GRK2 aptamer HTS: inactive

How did O=c1c2ccc(F)cc2sn1-c1ccccc1 do in these assays?
Pemphigus Ab inh: 50

How did Cc1ccc(NC(=O)CSc2ccc(C(N)=O)cc2[N+](=O)[O-])cc1C do in these assays?
VLA-4 inh: inactive; GASC-1 inh: inactive; Pemphigus Ab inh: 69; PREPL inh: inactive; GRK2 aptamer HTS: inactive

Results for COc1ccc(CNC(=O)c2oc3ccc(S(=O)(=O)N4CCOCC4)cc3c2C)cc1 ?
VLA-4 inh: inactive; GASC-1 inh: inactive; Pemphigus Ab inh: inactive; PREPL inh: inactive; GRK2 aptamer HTS: inactive

Results for COc1ccc(N(CC(=O)Nc2c(C)n(C)n(-c3ccccc3)c2=O)S(=O)(=O)c2ccc(C)cc2)cc1OC ?
VLA-4 inh: inactive; GASC-1 inh: inactive; Pemphigus Ab inh: inactive; PREPL inh: inactive; GRK2 aptamer HTS: inactive

How did CC(C)CC(=O)NN(C)c1nc(-c2ccccc2)nnc1C(F)(F)F do in these assays?
VLA-4 inh: inactive; GASC-1 inh: inactive; Pemphigus Ab inh: 52; PREPL inh: inactive; GRK2 aptamer HTS: inactive

Results for C=CCOc1ccc(CNn2c(C)n[nH]c2=S)cc1OC ?
VLA-4 inh: inactive; GASC-1 inh: inactive; Pemphigus Ab inh: inactive; PREPL inh: inactive; GRK2 aptamer HTS: inactive
